Bioassay records (PubChem BioAssay)
An excerpt weighted towards active compounds, which were near 3.1% of everything screened.
LEDGF integ inh: blocks HIV-1 LEDGF/p75-dependent DNA integration | TR-FRET IN-LEDGF/p75 DNA integration, Eu/Cy5 | inhibition, % at 3.7 µM | hit rate 0.64% among 370,000;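 active = inhibition above the screen-wide mean plus 3 SD, cut at about 13% in these data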;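 also: signal is the Cy5 over europium emission ratio at 671 and 618 nm; 0% = plate median of compound wells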
Neddylation inh: cullin neddylation inhibition. P61081+Q13564. TR-FRET cullin neddylation, biochemical. calls only at 25 µM. hit rate 0.58% among 360,000; in the data active = inhibition above about 36%
Target sequence (P61081 whole entry, looked up): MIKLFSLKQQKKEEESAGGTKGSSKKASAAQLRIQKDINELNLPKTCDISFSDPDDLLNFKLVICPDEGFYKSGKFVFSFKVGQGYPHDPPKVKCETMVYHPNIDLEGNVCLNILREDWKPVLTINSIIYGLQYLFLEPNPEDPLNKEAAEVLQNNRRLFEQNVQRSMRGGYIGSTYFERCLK
Target sequence (Q13564 whole entry, looked up): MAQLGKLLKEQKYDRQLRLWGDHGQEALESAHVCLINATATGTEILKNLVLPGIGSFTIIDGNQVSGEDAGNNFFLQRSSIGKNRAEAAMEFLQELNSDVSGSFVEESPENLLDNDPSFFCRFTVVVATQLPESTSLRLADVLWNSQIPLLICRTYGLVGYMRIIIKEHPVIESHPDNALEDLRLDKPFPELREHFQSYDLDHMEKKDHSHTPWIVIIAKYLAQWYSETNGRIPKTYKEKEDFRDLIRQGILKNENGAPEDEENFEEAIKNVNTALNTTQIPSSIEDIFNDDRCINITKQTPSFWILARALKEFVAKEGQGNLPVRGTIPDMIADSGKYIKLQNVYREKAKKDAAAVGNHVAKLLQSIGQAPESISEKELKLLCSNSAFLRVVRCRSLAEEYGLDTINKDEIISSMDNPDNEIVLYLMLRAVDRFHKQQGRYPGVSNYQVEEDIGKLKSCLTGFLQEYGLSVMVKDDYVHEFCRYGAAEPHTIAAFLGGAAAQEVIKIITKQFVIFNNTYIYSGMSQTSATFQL
Rin1-Abl PPI inh: inhibitors of human Rin1-Abl protein interaction; TR-FRET Rin1/Abl binding, biochemical; inhibition, % at 7.35 µM; hit rate 0.4% among 360,000; AID 588664; in the data active = inhibition above about 5%, passing the limit was not always enough
UHRF1 binding: blocks human UHRF1 binding to methylated DNA; UHRF1 binding to methylated oligo, TR-FRET; inhibition, % at 4.4 µM; hit rate 0.75% among 370,000; in the data active = inhibition above about 21%;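 also: UHRF1 SRA domain binding a hemimethylated CpG hairpin DNA probe; 0% = median of test compound wells and 100% = reference inhibitor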
MBD2 inh: blocks human MBD2 binding to methylated DNA; Q9UBB5; TR-FRET, MBD2 binding to methylated oligonucleotide; inhibition, % at 4.4 µM; hit rate 0.31% among 370,000; in the data active = inhibition above about 13%
KLK7 zymogen act: activates the human kallikrein-7 zymogen; hit rate 0.9% among 370,000; activation, % at 7 µM; purified proKLK7, EDANS-DABCYL substrate fluorescence; 100% is mature enzyme control, 0% vehicle; AID 652039;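 active = activation above the mean of all tested compounds plus 3 SD, computed per campaign excluding outliers beyond control limits, cut at about 13% in these data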
Active calls of the source: *.

For CCCCNc1c(-c2ccc(SC3CCCCC3)c(OC)c2)nc2ccc(Cl)cn12 the results were LEDGF integ inh 11, Neddylation inh inactive, Rin1-Abl PPI inh -3, UHRF1 binding 24*, MBD2 inh 10 and KLK7 zymogen act -1.
CCN(CC)CCCNC(=O)CC1Oc2ccccc2NC1=O (stereo not drawn) was read as LEDGF integ inh 0, UHRF1 binding -1, MBD2 inh -2 and KLK7 zymogen act 0.
For C[C@]12c3[nH]c4ccc(Cl)cc4c3CCN1C(=O)[C@@H](CC(=O)NCCc1ccccn1)C[C@@H]2C(=O)N1CCOCC1 the results were LEDGF integ inh 4, Neddylation inh inactive, Rin1-Abl PPI inh 0, UHRF1 binding 1, MBD2 inh 4 and KLK7 zymogen act 0.
CCn1cc([N+](=O)[O-])c(=O)c2cc(F)c(N3CCOCC3)cc21 was read as LEDGF integ inh 1, Neddylation inh inactive, Rin1-Abl PPI inh 0, UHRF1 binding 1, MBD2 inh -3 and KLK7 zymogen act 1.
`CCCCCCc1c(C)c2ccc(OCC(=O)N3CCC[C@H]3C(=O)O)c(C)c2oc1=O` gave LEDGF integ inh 1, Neddylation inh active, Rin1-Abl PPI inh -3, UHRF1 binding 3, MBD2 inh 1 and KLK7 zymogen act -1.
Cc1c(C(C)(C)O)[nH]c2ccc(C(F)(F)F)cc12 was read as LEDGF integ inh -5, Neddylation inh inactive, Rin1-Abl PPI inh 2, UHRF1 binding -5, MBD2 inh 1 and KLK7 zymogen act 0.
CC(OC(=O)c1cc(O)c2ccccc2c1O)C(=O)Nc1ccc(C(N)=O)cc1 (stereo not drawn) was read as LEDGF integ inh 14*, Neddylation inh inactive, Rin1-Abl PPI inh 1, UHRF1 binding -1, MBD2 inh -13 and KLK7 zymogen act 0.
For O=C(NCc1ccccc1)C(C1CC1)n1c(=O)c(-c2ccco2)nc2ccccc21 (stereo not drawn) the results were LEDGF integ inh 4, Neddylation inh inactive, UHRF1 binding -4, MBD2 inh -2 and KLK7 zymogen act 2.
Nc1nc2ccccc2n1C(=O)c1ccccc1 was read as LEDGF integ inh 2, Neddylation inh active, Rin1-Abl PPI inh 1, UHRF1 binding 0, MBD2 inh 2 and KLK7 zymogen act 0.
`COC(OC)C1Nc2ccccc2C(=O)N1c1ccc(F)cc1` (stereo not drawn) gave LEDGF integ inh 0, Neddylation inh active, Rin1-Abl PPI inh 6, UHRF1 binding -1, MBD2 inh -1 and KLK7 zymogen act 6.
`O=C(CNC(=O)c1cccc(-n2cnnn2)c1)Nc1ccc(F)c(F)c1` gave LEDGF integ inh -3, Neddylation inh inactive, Rin1-Abl PPI inh 4, UHRF1 binding -2, MBD2 inh 0 and KLK7 zymogen act 1.
Screening O=C1CCCC(O)=C1N=Nc1cccc(C(=O)O)c1 returned LEDGF integ inh 5, Neddylation inh inactive, Rin1-Abl PPI inh -1, UHRF1 binding 21*, MBD2 inh 1 and KLK7 zymogen act 0.
CCC/C=C/c1ccc(CN2C(C(C)C)C(=O)N(Cc3cn(Cc4ccco4)nn3)CCS2(=O)=O)cc1 (stereo not drawn) was read as LEDGF integ inh 1, Neddylation inh inactive, Rin1-Abl PPI inh 1, UHRF1 binding 0, MBD2 inh 1 and KLK7 zymogen act 0.
NC(Cc1c[nH]c2ccccc12)C(=O)NCc1ccco1 (stereo not drawn) was read as LEDGF integ inh 0, Neddylation inh inactive, Rin1-Abl PPI inh -1, UHRF1 binding 0, MBD2 inh 1 and KLK7 zymogen act 0.
For COc1ccc2c(c1)CCCN2C(=O)C1CCCN(S(=O)(=O)c2cccc3ccccc23)C1 (stereo not drawn) the results were LEDGF integ inh 1, UHRF1 binding -3, MBD2 inh 3 and KLK7 zymogen act 1.
`CC(C)NC(=O)N(C)C[C@H]1OCCCC[C@H](C)Oc2ccc(NS(=O)(=O)c3ccccc3)cc2C(=O)N([C@H](C)CO)C[C@H]1C` gave LEDGF integ inh 5, Neddylation inh inactive, Rin1-Abl PPI inh -1, UHRF1 binding 22*, MBD2 inh 7 and KLK7 zymogen act 0.
For O=C(CC1CCCC1)NNC(=O)c1ccccc1O the results were LEDGF integ inh -5, Neddylation inh inactive, Rin1-Abl PPI inh 0, UHRF1 binding 36*, MBD2 inh 4 and KLK7 zymogen act -2.
C[C@H]1CN([C@@H](C)CO)S(=O)(=O)c2ccc(C#Cc3ccccn3)cc2O[C@H]1CN(C)Cc1ccc(F)cc1 was read as LEDGF integ inh -3, Neddylation inh inactive, Rin1-Abl PPI inh -3, UHRF1 binding 0, MBD2 inh 1 and KLK7 zymogen act 0.
`CCCc1nc2c(C)cc(Br)cn2c1Cc1ccccc1C(F)(F)F` gave LEDGF integ inh 1, Neddylation inh inactive, Rin1-Abl PPI inh -46, UHRF1 binding 22*, MBD2 inh 9 and KLK7 zymogen act -1.
Screening CCOC(=O)c1c2ccc(OCC(=O)N/N=C/c3ccc(C)cc3)cc2n2ccccc12 returned LEDGF integ inh 2, Rin1-Abl PPI inh 6, UHRF1 binding 4, MBD2 inh 3 and KLK7 zymogen act -3.
Screening CCOc1ccc(CNC(=O)CCc2cn(C)c3ccccc23)cc1OC returned LEDGF integ inh -1, Neddylation inh inactive, Rin1-Abl PPI inh -2, UHRF1 binding 59*, MBD2 inh 3 and KLK7 zymogen act 0.
`CCCCCCn1cc(C(=O)O)c(=O)c2cc(F)c(N3CCN(C)CC3)cc21` gave Neddylation inh active and Rin1-Abl PPI inh 2.
CS(=O)(=O)N(CC(=O)NCc1ccco1)c1ccc(OCc2ccccc2)cc1 was read as LEDGF integ inh 3, Neddylation inh inactive, Rin1-Abl PPI inh 7, UHRF1 binding -2, MBD2 inh 0 and KLK7 zymogen act 0.
`CC(C)n1nnnc1-c1ccc(Cl)cc1` gave LEDGF integ inh 3, Neddylation inh inactive, Rin1-Abl PPI inh 0, UHRF1 binding 21*, MBD2 inh 2 and KLK7 zymogen act 0.
For COCCN(C(=O)CN1CCc2ccccc21)c1c(N)n(Cc2ccccc2)c(=O)[nH]c1=O the results were LEDGF integ inh -2, Neddylation inh inactive, Rin1-Abl PPI inh 4, UHRF1 binding 41*, MBD2 inh 0 and KLK7 zymogen act 2.
For COCc1cc(=O)n2[nH]c(-c3ccsc3-n3c(C)ccc3C)cc2n1 the results were LEDGF integ inh 81*, Neddylation inh inactive, Rin1-Abl PPI inh 2, UHRF1 binding 72*, MBD2 inh 36* and KLK7 zymogen act 0.
For CC1(c2nnc(-c3ccccc3)o2)CC(c2ccc(Cl)cc2)=NO1 (stereo not drawn) the results were LEDGF integ inh 2, Neddylation inh inactive, Rin1-Abl PPI inh 0, UHRF1 binding -2, MBD2 inh -5 and KLK7 zymogen act 1.
